# Assay results taken from PMC5540273 (PLoS ONE, 2017).
# Where two headings read alike, the source gives them in different places.
# How the values were obtained:
# [1] = test system: FLT3-autoinhibited; settings: concentration: 1 μM, replicates: in singlicate; n = 1
# [2] = test system: FLT3; settings: concentration: 1 μM, replicates: in singlicate; n = 1
# [3] = test system: FLT4; settings: concentration: 1 μM, replicates: in singlicate; n = 1
# [4] = test system: FRK; settings: concentration: 1 μM, replicates: in singlicate; n = 1
# [5] = test system: FYN; settings: concentration: 1 μM, replicates: in singlicate; n = 1
# [6] = test system: GAK; settings: concentration: 1 μM, replicates: in singlicate; n = 1
# [7] = test system: T1, GCN2(Kin.Dom.2,S808G); settings: concentration: 1 μM, replicates: in singlicate; n = 1
# T1 construct: gene EIF2AK4
# [8] = test system: GRK1; settings: concentration: 1 μM, replicates: in singlicate; n = 1
# [9] = test system: T2, GRK2; settings: concentration: 1 μM, replicates: in singlicate; n = 1
# T2 construct: gene ADRBK1
# [10] = test system: T3, GRK3; settings: concentration: 1 μM, replicates: in singlicate; n = 1
# T3 construct: gene ADRBK2
# [11] = test system: GRK4; settings: concentration: 1 μM, replicates: in singlicate; n = 1
# [12] = test system: GRK7; settings: concentration: 1 μM, replicates: in singlicate; n = 1
# [13] = test system: GSK3A; settings: concentration: 1 μM, replicates: in singlicate; n = 1
# [14] = test system: GSK3B; settings: n = 1
# [15] = test system: T4, HASPIN; settings: concentration: 1 μM, replicates: in singlicate; n = 1
# T4 construct: gene GSG2
# [16] = test system: HCK; settings: concentration: 1 μM, replicates: in singlicate; n = 1
# [17] = test system: HIPK1; settings: concentration: 1 μM, replicates: in singlicate; n = 1
# [18] = test system: HIPK2; settings: concentration: 1 μM, replicates: in singlicate; n = 1
# [19] = test system: HIPK3; settings: concentration: 1 μM, replicates: in singlicate; n = 1
# [20] = test system: HIPK4; settings: concentration: 1 μM, replicates: in singlicate; n = 1
# [21] = concentration: 1 μM, replicates: in singlicate
# 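Further: KINOMEscan kinase panel screen.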
structure (smiles),measurement,setting,value
C[C@@H](Oc1cc(-n2cnc3ccc(NC(=O)NC(C)(C)C)cc32)sc1C(N)=O)c1ccccc1Cl [GSK346294],%Inh,[1],0%
same,%Inh,[2],0%
same,%Inh,[3],1%
same,%Inh,[4],10%
same,%Inh,[5],6%
same,%Inh,[6],0%
same,%Inh,[7],0%
same,%Inh,[8],0%
same,%Inh,[9],0%
same,%Inh,[10],34%
same,%Inh,[11],0%
same,%Inh,[12],0%
same,%Inh,[13],18%
same,%Inh,[14]; [21],21%
same,%Inh,[15],1%
same,%Inh,[16],0%
same,%Inh,[17],9%
same,%Inh,[18],0%
same,%Inh,[19],26%
same,%Inh,[20],0%
c1ccc(-c2n[nH]cc2-c2ccnc3ccccc23)nc1 [GW271431],%Inh,[1],5%
same,%Inh,[2],3%
same,%Inh,[3],25%
same,%Inh,[4],10%
same,%Inh,[5],43%
same,%Inh,[6],79%
same,%Inh,[7],3%
same,%Inh,[8],0%
same,%Inh,[9],0%
same,%Inh,[10],34%
same,%Inh,[11],0%
same,%Inh,[12],23%
same,%Inh,[13],15%
same,%Inh,[14]; [21],17%
same,%Inh,[15],10%
same,%Inh,[16],0%
same,%Inh,[17],15%
same,%Inh,[18],0%
same,%Inh,[19],26%
same,%Inh,[20],0%
Cc1cn2c(=O)cc(N3CCOCC3)nc2n1Cc1cccc(Cl)c1Cl [GSK2334006],%Inh,[1],10%
same,%Inh,[2],13%
same,%Inh,[3],39%
same,%Inh,[4],28%
same,%Inh,[5],23%
same,%Inh,[6],35%
same,%Inh,[7],12%
same,%Inh,[8],2%
same,%Inh,[9],3%
same,%Inh,[10],0%
same,%Inh,[11],0%
same,%Inh,[12],0%
same,%Inh,[13],11%
same,%Inh,[14]; [21],13%
same,%Inh,[15],11%
same,%Inh,[16],16%
same,%Inh,[17],0%
same,%Inh,[18],0%
same,%Inh,[19],18%
same,%Inh,[20],6%
COC(=O)Nc1nc2cc(Oc3ccc(NC(=O)Nc4cc(F)ccc4F)cc3)ccc2[nH]1.Cl [GW701424],%Inh,[1],14%
same,%Inh,[2],99.2%
same,%Inh,[3],85%
same,%Inh,[4],20%
same,%Inh,[5],0%
same,%Inh,[6],0%
same,%Inh,[7],0%
same,%Inh,[8],11%
same,%Inh,[9],0%
same,%Inh,[10],50%
same,%Inh,[11],0%
same,%Inh,[12],0%
same,%Inh,[13],3%
same,%Inh,[14]; [21],11%
same,%Inh,[15],0%
same,%Inh,[16],6%
same,%Inh,[17],0%
same,%Inh,[18],0%
same,%Inh,[19],5%
same,%Inh,[20],29%
O=c1cc(N2CCOCC2)nc2n(Cc3cccc4ccccc34)ccn12 [GSK2333389],%Inh,[1],3%
same,%Inh,[2],10%
same,%Inh,[3],8%
same,%Inh,[4],0%
same,%Inh,[5],0%
same,%Inh,[6],1%
same,%Inh,[7],1%
same,%Inh,[8],13%
same,%Inh,[9],0%
same,%Inh,[10],0%
same,%Inh,[11],0%
same,%Inh,[12],0%
same,%Inh,[13],9%
same,%Inh,[14]; [21],10%
same,%Inh,[15],0%
same,%Inh,[16],0%
same,%Inh,[17],0%
same,%Inh,[18],0%
same,%Inh,[19],21%
same,%Inh,[20],5%
CC(=O)Nc1ccc(COc2ccc(Nc3ccnc4cc(-c5ccccn5)ccc34)cc2)cc1.Cl [GW440148],%Inh,[1],38%
same,%Inh,[2],98%
same,%Inh,[3],99.9%
same,%Inh,[4],0%
same,%Inh,[5],47%
same,%Inh,[6],8%
same,%Inh,[7],0%
same,%Inh,[8],0%
same,%Inh,[9],0%
same,%Inh,[10],17%
same,%Inh,[11],0%
same,%Inh,[12],0%
same,%Inh,[13],34%
same,%Inh,[14]; [21],12%
same,%Inh,[15],13%
same,%Inh,[16],52%
same,%Inh,[17],0%
same,%Inh,[18],0%
same,%Inh,[19],12%
same,%Inh,[20],7%
NS(=O)(=O)CCc1cccc(Nc2nccc(-c3c(-c4cccc(NC(=O)c5c(F)cccc5F)c4)nn4ccccc34)n2)c1 [GSK336735],%Inh,[1],11%
same,%Inh,[2],98.9%
same,%Inh,[3],99.2%
same,%Inh,[4],97.2%
same,%Inh,[5],96.7%
same,%Inh,[6],28%
same,%Inh,[7],87%
same,%Inh,[8],0%
same,%Inh,[9],0%
same,%Inh,[10],89%
same,%Inh,[11],43%
same,%Inh,[12],12%
same,%Inh,[13],20%
same,%Inh,[14]; [21],6%
same,%Inh,[15],0%
same,%Inh,[16],98.9%
same,%Inh,[17],0%
same,%Inh,[18],0%
same,%Inh,[19],8%
same,%Inh,[20],25%
Cc1c(Cn2c(C)nn3c(=O)cc(N4CCOC(C)C4)nc23)cccc1C(F)(F)F (stereo not drawn) [GSK2344444],%Inh,[1],3%
same,%Inh,[2],0%
same,%Inh,[3],11%
same,%Inh,[4],0%
same,%Inh,[5],2%
same,%Inh,[6],0%
same,%Inh,[7],0%
same,%Inh,[8],1%
same,%Inh,[9],0%
same,%Inh,[10],0%
same,%Inh,[11],0%
same,%Inh,[12],0%
same,%Inh,[13],0%
same,%Inh,[14]; [21],10%
same,%Inh,[15],0%
same,%Inh,[16],0%
same,%Inh,[17],0%
same,%Inh,[18],0%
same,%Inh,[19],7%
same,%Inh,[20],0%
N#Cc1c(N2CCOCC2)sc(-c2ccn[nH]2)c1-c1ccc(Cl)cc1,%Inh,[1],12%
same,%Inh,[2],0%
same,%Inh,[3],0%
same,%Inh,[4],0%
same,%Inh,[5],0%
same,%Inh,[6],0%
same,%Inh,[7],0%
same,%Inh,[8],15%
same,%Inh,[9],0%
same,%Inh,[10],25%
same,%Inh,[11],0%
same,%Inh,[12],26%
same,%Inh,[13],0%
same,%Inh,[14]; [21],0%
same,%Inh,[15],6%
same,%Inh,[16],28%
same,%Inh,[17],26%
same,%Inh,[18],16%
same,%Inh,[19],28%
same,%Inh,[20],0%
Cc1cccc(-c2nc(-c3ccc(S(C)(=O)=O)cc3)sc2-c2ccncc2)c1,%Inh,[1],2%
same,%Inh,[2],14%
same,%Inh,[3],8%
same,%Inh,[4],0%
same,%Inh,[5],0%
same,%Inh,[6],5%
same,%Inh,[7],0%
same,%Inh,[8],0%
same,%Inh,[9],0%
same,%Inh,[10],3%
same,%Inh,[11],0%
same,%Inh,[12],31%
same,%Inh,[13],0%
same,%Inh,[14]; [21],3%
same,%Inh,[15],0%
same,%Inh,[16],11%
same,%Inh,[17],8%
same,%Inh,[18],0%
same,%Inh,[19],15%
same,%Inh,[20],4%
Cc1ccc(C(=O)NCC(N)=O)cc1-n1c(C)cc(OCc2ccc(F)cc2F)c(Br)c1=O,%Inh,[1],0%
same,%Inh,[2],13%
same,%Inh,[3],0%
same,%Inh,[4],25%
same,%Inh,[5],20%
same,%Inh,[6],6%
same,%Inh,[7],0%
same,%Inh,[8],20%
same,%Inh,[9],0%
same,%Inh,[10],0%
same,%Inh,[11],0%
same,%Inh,[12],0%
same,%Inh,[13],58%
same,%Inh,[14]; [21],0%
same,%Inh,[15],0%
same,%Inh,[16],21%
same,%Inh,[17],46%
same,%Inh,[18],0%
same,%Inh,[19],0%
same,%Inh,[20],0%
O=C1NC(=O)C(N2CCc3ccccc32)=C1c1cccc(Cl)c1 [SB-408010],%Inh,[1],21%
same,%Inh,[2],0%
same,%Inh,[3],2%
same,%Inh,[4],0%
same,%Inh,[5],0%
same,%Inh,[6],10%
same,%Inh,[7],17%
same,%Inh,[8],53%
same,%Inh,[9],0%
same,%Inh,[10],0%
same,%Inh,[11],29%
same,%Inh,[12],5%
same,%Inh,[13],2%
same,%Inh,[14]; 1 µM,27%
same,%Inh,[15],0%
same,%Inh,[16],25%
same,%Inh,[17],27%
same,%Inh,[18],13%
same,%Inh,[19],7%
same,%Inh,[20],0%
CSc1ccc(-c2cc3ncnc(SCC(=O)O)c3s2)cc1,%Inh,[1],0%
same,%Inh,[2],0%
same,%Inh,[3],0%
same,%Inh,[4],16%
same,%Inh,[5],4%
same,%Inh,[6],0%
same,%Inh,[7],0%
same,%Inh,[8],0%
same,%Inh,[9],0%
same,%Inh,[10],13%
same,%Inh,[11],0%
same,%Inh,[12],2%
same,%Inh,[13],0%
same,%Inh,[14]; [21],0%
same,%Inh,[15],0%
same,%Inh,[16],33%
same,%Inh,[17],55%
same,%Inh,[18],52%
same,%Inh,[19],33%
same,%Inh,[20],22%
Nc1nccc(-c2c(-c3ccc(F)cc3)ncn2C2CCN(CC(F)(F)F)CC2)n1 [SB-236560],%Inh,[1],0%
same,%Inh,[2],18%
same,%Inh,[3],21%
same,%Inh,[4],1%
same,%Inh,[5],0%
same,%Inh,[6],15%
same,%Inh,[7],48%
same,%Inh,[8],18%
same,%Inh,[9],16%
same,%Inh,[10],0%
same,%Inh,[11],10%
same,%Inh,[12],2%
same,%Inh,[13],0%
same,%Inh,[14]; [21],0%
same,%Inh,[15],36%
same,%Inh,[16],0%
same,%Inh,[17],27%
same,%Inh,[18],57%
same,%Inh,[19],0%
same,%Inh,[20],0%
Cc1cccc(-c2nc(Nc3ccc4ncsc4c3)c3ccccc3n2)n1 [GW867588],%Inh,[1],12%
same,%Inh,[2],2%
same,%Inh,[3],0%
same,%Inh,[4],0%
same,%Inh,[5],4%
same,%Inh,[6],0%
same,%Inh,[7],4%
same,%Inh,[8],0%
same,%Inh,[9],9%
same,%Inh,[10],0%
same,%Inh,[11],0%
same,%Inh,[12],7%
same,%Inh,[13],3%
same,%Inh,[14]; [21],5%
same,%Inh,[15],16%
same,%Inh,[16],24%
same,%Inh,[17],0%
same,%Inh,[18],11%
same,%Inh,[19],0%
same,%Inh,[20],6%
